Laboratory results: article PMC7862700, “An all-to-all approach to the identification of sequence-specific readers for epigenetic DNA modifications on cytosine”

What was measured:
Assay in all cases: DAPPL (digital affinity profiling via proximity ligation, sequencing); 10 mM Tris-HCl pH 7.5, 50 mM NaCl, 1 mM DTT, 4% glycerol, room temperature, 30 min; GST-TFs on glutathione beads, 16-mer random dsDNA library, 0.1% formaldehyde crosslink after washing; high values mean tight binding
FLI1 = biological target: T1, FLI1 (Homo sapiens, UniProt Q01543 1-452); conditions: protein: recombinant; tags: N-terminal GST; dsDNA, one strand shown
T1 sequence: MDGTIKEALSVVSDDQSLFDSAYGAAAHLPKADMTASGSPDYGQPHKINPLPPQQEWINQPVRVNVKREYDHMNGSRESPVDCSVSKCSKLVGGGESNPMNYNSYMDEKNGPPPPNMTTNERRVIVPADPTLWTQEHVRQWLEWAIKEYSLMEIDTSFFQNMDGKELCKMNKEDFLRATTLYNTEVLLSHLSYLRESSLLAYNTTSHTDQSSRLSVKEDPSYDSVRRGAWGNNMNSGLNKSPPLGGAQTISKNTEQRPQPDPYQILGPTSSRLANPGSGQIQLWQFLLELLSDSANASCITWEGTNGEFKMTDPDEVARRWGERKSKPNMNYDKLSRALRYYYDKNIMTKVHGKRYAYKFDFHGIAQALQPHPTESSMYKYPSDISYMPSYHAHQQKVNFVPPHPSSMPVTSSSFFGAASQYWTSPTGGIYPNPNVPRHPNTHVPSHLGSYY
Method in brief: (§1)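 Sequencing on an Illumina NextSeq500 followed washing, crosslinking with 0.1% formaldehyde, proximity ligation (BsaI/T4 ligase, 1 h, 37 °C) and PCR amplification of pools that had been incubated for 30 min at room temperature with 200 nmole of a random double-stranded 16-mer DNA library in Tris/NaCl/DTT/glycerol buffer. Each pool held DNA-barcoded human transcription factors, expressed in yeast as GST fusions and captured on glutathione beads, plus a tag-only sample. Binding signal is a hexamer's read frequency for a factor divided by its frequency in the tag-only sample.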

ELK1 = biological target: T2, ELK1 (Homo sapiens, UniProt P19419 1-428); conditions: protein: recombinant; tags: N-terminal GST; dsDNA, one strand shown
T2 sequence: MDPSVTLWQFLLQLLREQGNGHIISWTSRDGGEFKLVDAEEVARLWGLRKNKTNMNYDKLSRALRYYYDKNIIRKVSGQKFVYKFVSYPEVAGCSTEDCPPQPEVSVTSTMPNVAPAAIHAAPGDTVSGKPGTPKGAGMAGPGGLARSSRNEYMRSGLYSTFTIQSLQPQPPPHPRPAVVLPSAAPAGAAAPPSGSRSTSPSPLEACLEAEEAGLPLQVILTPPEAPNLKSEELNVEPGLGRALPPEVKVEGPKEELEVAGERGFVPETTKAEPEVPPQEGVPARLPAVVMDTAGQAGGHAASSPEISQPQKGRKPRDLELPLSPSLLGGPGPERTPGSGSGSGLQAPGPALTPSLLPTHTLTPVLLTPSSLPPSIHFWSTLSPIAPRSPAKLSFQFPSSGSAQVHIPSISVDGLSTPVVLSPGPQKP
Method in brief: as §1

GABPA = biological target: T3, GABPA (Homo sapiens, UniProt Q06546 1-454); conditions: protein: recombinant; tags: N-terminal GST; dsDNA, one strand shown
T3 sequence: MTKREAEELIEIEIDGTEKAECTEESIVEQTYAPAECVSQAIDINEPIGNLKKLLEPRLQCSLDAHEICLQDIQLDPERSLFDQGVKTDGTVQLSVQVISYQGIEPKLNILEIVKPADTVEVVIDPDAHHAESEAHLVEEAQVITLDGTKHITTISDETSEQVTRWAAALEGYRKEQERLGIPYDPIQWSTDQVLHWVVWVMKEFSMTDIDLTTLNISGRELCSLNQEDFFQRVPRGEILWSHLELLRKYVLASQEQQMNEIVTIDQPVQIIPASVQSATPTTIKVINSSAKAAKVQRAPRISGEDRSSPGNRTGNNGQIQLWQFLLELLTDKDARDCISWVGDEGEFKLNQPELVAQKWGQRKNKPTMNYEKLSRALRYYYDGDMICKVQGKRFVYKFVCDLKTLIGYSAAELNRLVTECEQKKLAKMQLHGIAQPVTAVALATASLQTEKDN
Method in brief: as §1

ERG = biological target: T4, ERG (Homo sapiens, UniProt P11308 1-479); conditions: protein: recombinant; tags: N-terminal GST; dsDNA, one strand shown
T4 sequence: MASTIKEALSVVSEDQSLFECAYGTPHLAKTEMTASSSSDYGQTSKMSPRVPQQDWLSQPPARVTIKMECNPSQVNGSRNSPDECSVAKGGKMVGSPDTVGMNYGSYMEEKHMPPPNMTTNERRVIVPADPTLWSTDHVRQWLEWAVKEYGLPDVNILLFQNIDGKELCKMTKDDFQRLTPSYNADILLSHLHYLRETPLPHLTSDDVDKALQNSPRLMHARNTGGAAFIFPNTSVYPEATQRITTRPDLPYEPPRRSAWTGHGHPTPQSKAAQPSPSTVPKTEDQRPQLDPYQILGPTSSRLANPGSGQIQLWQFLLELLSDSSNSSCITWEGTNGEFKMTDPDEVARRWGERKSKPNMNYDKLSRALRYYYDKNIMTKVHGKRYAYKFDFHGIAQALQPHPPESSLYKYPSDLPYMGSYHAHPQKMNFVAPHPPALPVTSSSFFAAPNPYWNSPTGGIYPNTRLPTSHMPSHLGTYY
Method in brief: as §1

ELF1 = ELF1 (Homo sapiens, UniProt P32519 1-619); conditions: protein: recombinant; tags: N-terminal GST; dsDNA, one strand shown
Sequence of ELF1 (P32519 whole entry): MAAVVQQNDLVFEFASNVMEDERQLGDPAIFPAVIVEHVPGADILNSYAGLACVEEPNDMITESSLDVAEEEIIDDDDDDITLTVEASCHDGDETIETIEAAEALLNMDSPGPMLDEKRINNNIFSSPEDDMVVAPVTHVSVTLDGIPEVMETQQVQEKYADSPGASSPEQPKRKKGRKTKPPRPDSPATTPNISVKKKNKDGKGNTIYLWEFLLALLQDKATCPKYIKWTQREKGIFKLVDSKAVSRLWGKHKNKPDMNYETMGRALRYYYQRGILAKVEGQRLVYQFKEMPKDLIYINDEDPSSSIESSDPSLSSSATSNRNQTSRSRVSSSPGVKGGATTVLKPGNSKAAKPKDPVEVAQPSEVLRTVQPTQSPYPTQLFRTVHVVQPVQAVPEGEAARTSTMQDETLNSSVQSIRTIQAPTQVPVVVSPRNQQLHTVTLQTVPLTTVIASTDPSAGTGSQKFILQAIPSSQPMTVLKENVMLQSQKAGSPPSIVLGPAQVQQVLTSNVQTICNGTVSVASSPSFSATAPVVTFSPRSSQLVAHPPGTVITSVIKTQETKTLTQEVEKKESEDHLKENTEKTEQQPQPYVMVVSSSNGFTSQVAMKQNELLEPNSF
Method in brief: as §1

EHF = biological target: T5, EHF (Homo sapiens, UniProt Q9NZC4 1-300); conditions: protein: recombinant; tags: N-terminal GST; dsDNA, one strand shown
T5 sequence: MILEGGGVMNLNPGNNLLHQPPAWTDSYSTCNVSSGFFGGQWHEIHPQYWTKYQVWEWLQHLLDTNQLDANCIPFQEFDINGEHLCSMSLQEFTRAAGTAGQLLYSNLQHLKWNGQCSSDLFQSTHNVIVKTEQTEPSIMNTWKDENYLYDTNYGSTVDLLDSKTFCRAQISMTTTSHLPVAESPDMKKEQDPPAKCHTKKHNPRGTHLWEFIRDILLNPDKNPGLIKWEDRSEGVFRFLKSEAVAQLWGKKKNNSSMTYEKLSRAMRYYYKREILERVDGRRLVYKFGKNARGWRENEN
Method in brief: as §1

SPI1 = SPI1 (Homo sapiens, UniProt P17947 1-270); conditions: protein: recombinant; tags: N-terminal GST; dsDNA, one strand shown
Method in brief: as §1

SPIB = SPIB (Homo sapiens, UniProt Q01892 1-262); conditions: protein: recombinant; tags: N-terminal GST; dsDNA, one strand shown
Sequence of SPIB (Q01892 whole entry): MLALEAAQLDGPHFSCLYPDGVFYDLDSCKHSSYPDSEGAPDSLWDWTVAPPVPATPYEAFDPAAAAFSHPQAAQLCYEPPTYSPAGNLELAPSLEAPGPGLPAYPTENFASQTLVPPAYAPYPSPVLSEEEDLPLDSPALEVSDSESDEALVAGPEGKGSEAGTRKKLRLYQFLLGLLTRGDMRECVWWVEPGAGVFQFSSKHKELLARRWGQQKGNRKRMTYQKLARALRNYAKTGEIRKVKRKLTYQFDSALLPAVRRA
Method in brief: as §1

ELK3 = biological target: T6, ELK3 (Homo sapiens, UniProt P41970 1-407); conditions: protein: recombinant; tags: N-terminal GST; dsDNA, one strand shown
T6 sequence: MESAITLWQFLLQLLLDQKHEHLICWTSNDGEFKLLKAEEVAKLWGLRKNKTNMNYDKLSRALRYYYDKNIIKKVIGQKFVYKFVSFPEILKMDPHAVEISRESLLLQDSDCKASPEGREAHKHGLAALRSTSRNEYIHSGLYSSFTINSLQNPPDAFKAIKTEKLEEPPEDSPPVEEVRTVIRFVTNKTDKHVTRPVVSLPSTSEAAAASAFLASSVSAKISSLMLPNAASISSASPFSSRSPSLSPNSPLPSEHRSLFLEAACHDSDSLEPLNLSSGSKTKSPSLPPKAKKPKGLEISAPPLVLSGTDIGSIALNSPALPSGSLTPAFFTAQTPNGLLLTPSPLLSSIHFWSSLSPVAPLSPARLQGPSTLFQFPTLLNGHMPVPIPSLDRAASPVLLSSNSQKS
Method in brief: as §1

FEV = biological target: T7, FEV (Homo sapiens, UniProt Q99581 1-238); conditions: protein: recombinant; tags: N-terminal GST; dsDNA, one strand shown
T7 sequence: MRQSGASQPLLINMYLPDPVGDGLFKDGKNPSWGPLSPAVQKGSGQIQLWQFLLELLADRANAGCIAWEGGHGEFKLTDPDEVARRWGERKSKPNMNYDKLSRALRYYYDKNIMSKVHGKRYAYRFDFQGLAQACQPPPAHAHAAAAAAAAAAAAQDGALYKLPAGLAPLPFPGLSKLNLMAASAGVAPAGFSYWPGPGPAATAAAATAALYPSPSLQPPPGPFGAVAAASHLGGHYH
Method in brief: as §1

ETV5 = ETV5 (Homo sapiens, UniProt P41161 1-510); conditions: protein: recombinant; tags: N-terminal GST; dsDNA, one strand shown
Sequence of ETV5 (P41161 whole entry): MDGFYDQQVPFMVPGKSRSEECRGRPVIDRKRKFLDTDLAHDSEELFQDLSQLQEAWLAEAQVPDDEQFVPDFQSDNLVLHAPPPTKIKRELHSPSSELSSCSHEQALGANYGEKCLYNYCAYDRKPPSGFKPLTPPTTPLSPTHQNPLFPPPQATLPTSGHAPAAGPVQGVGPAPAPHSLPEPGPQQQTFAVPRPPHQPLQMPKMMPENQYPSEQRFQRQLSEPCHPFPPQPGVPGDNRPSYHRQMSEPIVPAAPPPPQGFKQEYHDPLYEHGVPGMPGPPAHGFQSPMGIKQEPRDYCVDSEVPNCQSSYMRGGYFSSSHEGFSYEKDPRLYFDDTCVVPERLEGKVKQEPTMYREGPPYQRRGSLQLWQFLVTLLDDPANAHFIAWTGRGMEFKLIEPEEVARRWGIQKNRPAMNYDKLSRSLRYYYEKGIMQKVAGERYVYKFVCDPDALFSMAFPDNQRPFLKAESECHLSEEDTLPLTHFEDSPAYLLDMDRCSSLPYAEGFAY
Method in brief: as §1

HSF1 = HSF1 (Homo sapiens, UniProt Q00613 1-529); conditions: protein: recombinant; tags: N-terminal GST; chain copies: 3; dsDNA, one strand shown
Sequence of HSF1 (Q00613 whole entry): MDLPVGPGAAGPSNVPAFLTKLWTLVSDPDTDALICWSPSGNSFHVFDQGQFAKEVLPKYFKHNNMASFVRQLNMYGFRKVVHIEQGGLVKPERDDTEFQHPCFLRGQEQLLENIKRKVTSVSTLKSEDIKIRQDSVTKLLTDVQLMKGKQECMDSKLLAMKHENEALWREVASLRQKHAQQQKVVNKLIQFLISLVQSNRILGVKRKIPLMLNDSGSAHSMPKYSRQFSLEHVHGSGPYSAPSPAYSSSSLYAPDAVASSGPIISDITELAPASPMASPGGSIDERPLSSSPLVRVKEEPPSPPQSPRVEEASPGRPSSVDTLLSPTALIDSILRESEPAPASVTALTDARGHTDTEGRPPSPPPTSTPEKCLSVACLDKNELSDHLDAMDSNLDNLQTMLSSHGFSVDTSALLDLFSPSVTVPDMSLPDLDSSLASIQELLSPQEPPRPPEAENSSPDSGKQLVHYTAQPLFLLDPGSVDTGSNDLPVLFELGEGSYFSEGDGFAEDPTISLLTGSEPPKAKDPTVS
Method in brief: as §1

SPIC = biological target: T8, SPIC (Homo sapiens, UniProt Q8N5J4 1-248); conditions: protein: recombinant; tags: N-terminal GST; dsDNA, one strand shown
T8 sequence: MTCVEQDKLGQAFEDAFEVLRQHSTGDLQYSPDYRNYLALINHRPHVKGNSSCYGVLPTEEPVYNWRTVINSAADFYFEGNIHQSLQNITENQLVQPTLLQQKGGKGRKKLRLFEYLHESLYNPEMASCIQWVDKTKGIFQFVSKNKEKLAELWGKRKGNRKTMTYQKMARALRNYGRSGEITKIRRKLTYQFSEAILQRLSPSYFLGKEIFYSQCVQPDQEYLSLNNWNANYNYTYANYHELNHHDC
Method in brief: as §1

ELF4 = ELF4 (Homo sapiens, UniProt Q99607 1-663); conditions: protein: recombinant; tags: N-terminal GST; dsDNA, one strand shown
Sequence of ELF4 (Q99607 whole entry): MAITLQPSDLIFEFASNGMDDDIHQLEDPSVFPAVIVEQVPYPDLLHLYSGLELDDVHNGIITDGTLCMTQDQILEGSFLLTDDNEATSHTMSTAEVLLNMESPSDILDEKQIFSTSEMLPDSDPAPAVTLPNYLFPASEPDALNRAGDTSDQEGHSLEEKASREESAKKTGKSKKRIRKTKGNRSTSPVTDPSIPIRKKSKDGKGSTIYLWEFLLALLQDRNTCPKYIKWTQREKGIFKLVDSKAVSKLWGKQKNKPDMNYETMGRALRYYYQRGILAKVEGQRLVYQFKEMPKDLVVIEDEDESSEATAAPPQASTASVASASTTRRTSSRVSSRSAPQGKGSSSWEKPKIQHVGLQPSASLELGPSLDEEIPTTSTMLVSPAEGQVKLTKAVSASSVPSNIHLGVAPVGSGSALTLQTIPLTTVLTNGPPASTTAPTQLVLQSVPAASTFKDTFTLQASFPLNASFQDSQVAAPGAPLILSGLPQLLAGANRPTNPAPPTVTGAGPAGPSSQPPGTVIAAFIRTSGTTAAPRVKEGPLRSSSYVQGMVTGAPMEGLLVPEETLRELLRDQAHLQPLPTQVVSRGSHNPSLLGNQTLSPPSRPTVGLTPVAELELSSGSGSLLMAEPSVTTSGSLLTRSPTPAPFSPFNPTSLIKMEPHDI
Method in brief: as §1

ELK4 = biological target: T9, ELK4 (Homo sapiens, UniProt P28324-2 1-405); conditions: protein: recombinant; tags: N-terminal GST; dsDNA, one strand shown
T9 sequence: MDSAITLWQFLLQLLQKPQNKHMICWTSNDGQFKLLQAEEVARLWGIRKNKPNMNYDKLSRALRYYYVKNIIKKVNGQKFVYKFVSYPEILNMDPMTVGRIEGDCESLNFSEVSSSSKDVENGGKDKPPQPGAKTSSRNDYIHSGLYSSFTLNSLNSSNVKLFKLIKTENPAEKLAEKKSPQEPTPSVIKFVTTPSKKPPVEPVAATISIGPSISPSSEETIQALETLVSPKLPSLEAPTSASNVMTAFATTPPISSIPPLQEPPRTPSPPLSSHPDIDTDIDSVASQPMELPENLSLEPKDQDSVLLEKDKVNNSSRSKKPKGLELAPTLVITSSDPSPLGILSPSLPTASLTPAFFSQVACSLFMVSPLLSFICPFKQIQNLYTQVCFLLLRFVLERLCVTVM
Method in brief: as §1

ETV2 = biological target: T10, ETV2 (Homo sapiens, UniProt O00321 1-342); conditions: protein: recombinant; tags: N-terminal GST; dsDNA, one strand shown
T10 sequence: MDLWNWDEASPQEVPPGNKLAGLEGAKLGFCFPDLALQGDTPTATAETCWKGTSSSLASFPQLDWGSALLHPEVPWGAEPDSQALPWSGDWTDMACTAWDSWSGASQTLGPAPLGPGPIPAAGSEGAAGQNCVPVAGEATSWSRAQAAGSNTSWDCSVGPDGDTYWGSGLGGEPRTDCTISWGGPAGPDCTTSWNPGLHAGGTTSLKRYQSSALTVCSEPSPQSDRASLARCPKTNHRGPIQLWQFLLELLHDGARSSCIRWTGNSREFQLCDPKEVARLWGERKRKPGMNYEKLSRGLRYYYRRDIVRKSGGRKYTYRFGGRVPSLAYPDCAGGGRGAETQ
Method in brief: as §1

ELF3 = biological target: T11, ELF3 (Homo sapiens, UniProt P78545 1-371); conditions: protein: recombinant; tags: N-terminal GST; dsDNA, one strand shown
T11 sequence: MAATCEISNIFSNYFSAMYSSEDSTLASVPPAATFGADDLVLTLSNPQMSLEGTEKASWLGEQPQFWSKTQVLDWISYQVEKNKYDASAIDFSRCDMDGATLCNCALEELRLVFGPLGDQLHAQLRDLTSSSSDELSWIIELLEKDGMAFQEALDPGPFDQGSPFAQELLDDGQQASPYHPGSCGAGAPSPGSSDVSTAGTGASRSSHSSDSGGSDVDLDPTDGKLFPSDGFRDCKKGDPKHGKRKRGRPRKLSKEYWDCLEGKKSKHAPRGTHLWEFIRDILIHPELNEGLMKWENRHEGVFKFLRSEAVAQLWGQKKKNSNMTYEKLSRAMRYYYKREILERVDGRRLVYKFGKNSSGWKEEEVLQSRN
Method in brief: as §1

CRX = CRX (Homo sapiens, UniProt O43186 1-299); conditions: protein: recombinant; tags: N-terminal GST; dsDNA, one strand shown
Sequence of CRX (O43186 whole entry): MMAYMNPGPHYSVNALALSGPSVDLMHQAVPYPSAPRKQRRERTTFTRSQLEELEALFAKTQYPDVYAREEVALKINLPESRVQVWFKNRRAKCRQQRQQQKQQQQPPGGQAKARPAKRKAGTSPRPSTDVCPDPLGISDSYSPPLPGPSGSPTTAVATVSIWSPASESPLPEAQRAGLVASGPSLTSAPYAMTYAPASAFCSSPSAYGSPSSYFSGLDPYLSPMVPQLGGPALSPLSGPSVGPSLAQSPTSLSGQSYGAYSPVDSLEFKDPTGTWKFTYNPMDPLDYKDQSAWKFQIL
Method in brief: as §1

ETV1 = ETV1 (Homo sapiens, UniProt P50549 1-477); conditions: protein: recombinant; tags: N-terminal GST; dsDNA, one strand shown
Sequence of ETV1 (P50549 whole entry): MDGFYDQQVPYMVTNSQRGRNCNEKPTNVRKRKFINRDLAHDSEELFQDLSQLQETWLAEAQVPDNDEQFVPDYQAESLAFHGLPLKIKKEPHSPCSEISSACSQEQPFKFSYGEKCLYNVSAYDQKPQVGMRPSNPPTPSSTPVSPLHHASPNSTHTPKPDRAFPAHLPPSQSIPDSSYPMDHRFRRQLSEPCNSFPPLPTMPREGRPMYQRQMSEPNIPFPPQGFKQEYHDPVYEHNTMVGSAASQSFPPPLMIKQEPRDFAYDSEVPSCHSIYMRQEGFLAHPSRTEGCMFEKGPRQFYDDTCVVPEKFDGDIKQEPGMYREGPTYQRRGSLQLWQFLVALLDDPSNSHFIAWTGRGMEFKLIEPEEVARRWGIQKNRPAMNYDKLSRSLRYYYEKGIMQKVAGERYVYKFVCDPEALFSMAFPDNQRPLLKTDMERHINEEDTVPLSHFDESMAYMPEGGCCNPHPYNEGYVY
Method in brief: as §1

## ACAGCT
FLI1
  binding signal: 1.15 fold enrichment (6-mer frequency, TF over GST control)
ELK1
  binding signal: 1.14 fold enrichment (6-mer frequency, TF over GST control)
GABPA
  binding signal: 1.19 fold enrichment (6-mer frequency, TF over GST control)
ERG
  binding signal: 1.17 fold enrichment (6-mer frequency, TF over GST control)
ELF1
  binding signal: 1.16 fold enrichment (6-mer frequency, TF over GST control)
EHF
  binding signal: 1.16 fold enrichment (6-mer frequency, TF over GST control)
SPI1
  binding signal: 1.11 fold enrichment (6-mer frequency, TF over GST control)
SPIB
  binding signal: 1.2 fold enrichment (6-mer frequency, TF over GST control)
ELK3
  binding signal: 1.18 fold enrichment (6-mer frequency, TF over GST control)
FEV
  binding signal: 1.07 fold enrichment (6-mer frequency, TF over GST control)
ETV5
  binding signal: 1.02 fold enrichment (6-mer frequency, TF over GST control)
HSF1
  binding signal: 1.07 fold enrichment (6-mer frequency, TF over GST control)
SPIC
  binding signal: 1.11 fold enrichment (6-mer frequency, TF over GST control)
ELF4
  binding signal: 1.15 fold enrichment (6-mer frequency, TF over GST control)
ELK4
  binding signal: 1.13 fold enrichment (6-mer frequency, TF over GST control)
ETV2
  binding signal: 1.16 fold enrichment (6-mer frequency, TF over GST control)
ELF3
  binding signal: 1.36 fold enrichment (6-mer frequency, TF over GST control)
CRX
  binding signal: 1.18 fold enrichment (6-mer frequency, TF over GST control)
ETV1
  binding signal: 1.08 fold enrichment (6-mer frequency, TF over GST control)
